Screening data deposited in PubChem by Broad Institute.
Sampled rows, rich in hits. Any-hit rate of the full collection: about 2.8%.
mut p53 react – mutant p53 pathway reactivation. activation, % at 9.98 µM. SW480 PUMA-promoter luciferase. 28,000 tested, 1.5% active; in the data active = activation above about 52%
STAT3 binder – binders of human STAT3 | P40763 | calls only | Small molecule microarray, His-STAT3 binding, anti-His fluorescence | 17,000 tested, 0.2% active;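 active = compounds whose four printed spots each show fluorescence over background unusually high for their array block, chance value under 7%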
c-Myc SMM – binders of human c-Myc; P01106; small molecule microarray, His-c-Myc binding, anti-His fluorescence; calls only; 17,000 tested, 1.5% active; AID 624141;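 active = spot fluorescence over background with P-value below 7% in all four replicate spots, showing protein binding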;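 also: score is binary with 100 for all four spots passing and 0 otherwise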
p53 mut binder – binds human mutant p53 on microarray. AID 624136. calls only. 17,000 tested, 0.4% active. small molecule microarray binding, anti-GST fluorescence;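 active = compounds whose four printed spots each glow above background more than chance allows, each with a p-value under 7%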
NFkB SMM – NF-kappa-B p105 (human) binding. calls only. P19838. 17,000 tested, 1.3% active. Small molecule microarray, anti-His fluorescence binding;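 active = spot fluorescence over background significantly raised, with a chance value under 7% in all four replicate spots of the compound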;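 also: probe protein is his-tagged human p50 processed subunit at 1 µg/ml; raw spot fluorescence signals with no normalization applied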
Target sequence (P19838 1-433 limits assumed): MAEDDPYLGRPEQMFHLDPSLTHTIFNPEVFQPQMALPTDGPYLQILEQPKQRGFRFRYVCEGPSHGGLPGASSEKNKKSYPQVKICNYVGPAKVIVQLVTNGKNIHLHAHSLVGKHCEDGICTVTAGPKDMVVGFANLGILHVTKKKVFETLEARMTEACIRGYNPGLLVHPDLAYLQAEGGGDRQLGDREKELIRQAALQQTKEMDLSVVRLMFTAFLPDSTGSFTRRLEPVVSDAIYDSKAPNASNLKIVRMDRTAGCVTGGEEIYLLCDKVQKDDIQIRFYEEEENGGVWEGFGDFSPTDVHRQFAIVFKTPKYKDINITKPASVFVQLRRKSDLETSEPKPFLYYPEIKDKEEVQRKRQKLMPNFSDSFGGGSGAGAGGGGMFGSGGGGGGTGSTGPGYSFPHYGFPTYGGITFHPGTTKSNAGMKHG
* hit, by the source's call; i = inactive; . = no result shown; + = active, no number.

SMILES	mut p53 react	STAT3 binder	c-Myc SMM	p53 mut binder	NFkB SMM
COc1ccccc1NC(=O)c1ccc(OCC(=O)Nc2cc(Cl)cc(Cl)c2)cc1	-34	.	.	.	.
C[C@H](CO)N1C[C@H](C)[C@H](CN(C)Cc2ccccc2)OCCCC[C@H](C)Oc2ccc(NC(=O)CCCN(C)C)cc2C1=O	9	i	i	i	+
COCCOC(=O)N1C(=O)[C@@]2(c3cc(C#CC4=CCCCC4)ccc31)[C@H](C(=O)N1CCN(c3ncccn3)CC1)[C@H]1C(=O)O[C@H](c3ccccc3)[C@H](c3ccccc3)N1[C@@H]2c1ccccc1OCCO	.	i	i	i	+
NC(=O)NCC#Cc1ccc2c(c1)[C@]1(C(=O)N2)[C@H](C(=O)N2CCCCCCC2)[C@H]2C(=O)O[C@H](c3ccccc3)[C@H](c3ccccc3)N2[C@@H]1c1ccc(O)cc1	.	i	+	+	i
O=C(Nc1sc2c(c1C(=O)NCc1ccco1)CCC2)c1sc2ccccc2c1Cl	42	i	+	i	i
O=C(O)/C=C\C(=O)Nc1ccccc1SCC(O)Cn1ccc(C(F)(F)F)n1 (stereo not given)	5	.	.	.	.
C/C=C(\C)C(=O)O[C@H]1[C@H](OC(C)=O)[C@@]2(CO)C(CC1(C)C)C1=CCC3[C@@]4(C)CC[C@H](O[C@@H]5O[C@H](C(=O)O)[C@@H](O)[C@H](O[C@@H]6O[C@H](CO)[C@H](O)[C@H](O)[C@H]6O[C@@H]6O[C@@H](C)[C@H](O)[C@@H](O)[C@H]6O)[C@H]5O[C@@H]5O[C@H](CO)[C@@H](O)[C@H](O)[C@H]5O)C(C)(C)C4CC[C@@]3(C)[C@]1(C)C[C@H]2O (stereo not given in full)	-82	i	i	i	+
CCc1ccc(S(=O)(=O)NCC(=O)O)cc1	-8	i	+	i	+
COc1cccc(CN2CCN(C(=O)c3cc(-c4ccccn4)nc4ccc(Cl)cc34)CC2)c1	-15	i	i	+	i
CC1OC(OC(=O)C2=CC3CC(C)(C)CC34C(C)OC(=O)CC24)C(O)C(O)C1O (stereo not given)	-4	i	i	i	i
Cc1ccc(S(=O)(=O)NC(=O)CSc2nc3ccccc3s2)cc1	-26	i	+	i	i
COCCOC(=O)N1C(=O)[C@@]2(c3cc(C#CCC(C(=O)OC)C(=O)OC)ccc31)[C@H](c1ccc(OCCO)cc1)N1[C@H](c3ccccc3)[C@H](c3ccccc3)OC(=O)[C@H]1[C@@H]2C(=O)N1CCN(c2ncccn2)CC1	.	i	i	i	+
CC/C=C\C/C=C\C/C=C\C/C=C\C/C=C\C/C=C\CCC(=O)O	-4	i	i	i	i
COC(=O)Cc1c(C)c2cc(Cl)c(OC(C)C(C)=O)cc2oc1=O (stereo not given)	68*	i	i	i	i
COc1ccc(-c2nc3ccccc3s2)cc1NC(=O)COc1ccc(Cl)cc1Cl	74*	.	.	.	.
Cc1ccc2oc(-c3ccc(NC(=O)Cn4c(=O)oc5ccccc54)cc3)nc2c1	60*	i	i	i	i
C[C@@H]1CCCCO[C@H](CN(C)C(=O)CCC(F)(F)F)[C@@H](C)CN([C@@H](C)CO)C(=O)c2cc(NC(=O)CCC(F)(F)F)ccc2O1	-6	i	i	i	i
CCCC(=O)n1nc(-c2ccc(Cl)cc2)nc1NCc1ccco1	107*	.	.	.	.
COc1c(O)c2c(=O)cc3c4c5c(cc(=O)c6c(O)c(OC)c(CC(C)O)c(c(c1CC(C)O)c24)c65)OCO3 (stereo not given)	.	i	i	i	i
CSCC(NS(=O)(=O)c1ccc(Br)cc1)C(=O)O (stereo not given)	-12	i	+	i	+
COC(=O)c1ccccc1NC(=O)COc1ccccc1F	43	i	i	i	i
C[C@H](CO)N1C[C@H](C)[C@H](CN(C)Cc2ccc(C(F)(F)F)cc2)OCCCC[C@H](C)Oc2ccc(NC(=O)Nc3ccccc3)cc2C1=O	-72	.	.	.	.
CCCC(=O)n1nc(-c2ccccc2)nc1NCc1ccco1	50	.	.	.	.
COC(=O)Cc1c(C)c2c(OCC(N)=O)cc(C)cc2oc1=O	-6	i	i	i	i
COc1cc(NC(=O)COc2ccc(C(C)(C)C)cc2Br)c(OC)cc1Cl	21	.	.	.	.
SMILES	mut p53 react	STAT3 binder	c-Myc SMM	p53 mut binder	NFkB SMM
O=C(CSc1nnnn1-c1ccccc1Cl)Nc1ccc(Br)cc1	19	.	.	.	.
CCOC(=O)c1cnc(SC2CC(=O)N(c3cccc(F)c3)C2=O)nc1N (stereo not given)	2	i	i	i	i
CCN(CC(=O)Nc1ccccc1C)S(=O)(=O)c1ccc(Br)cc1	-1	i	i	i	i
CCc1cccc(C)c1NC(=O)CSc1nc2sc3c(c2c(=O)n1C)CCC(C)C3 (stereo not given)	-29	i	i	i	i
CC1(C)CC[C@]2(C(=O)O[C@@H]3O[C@H](CO)[C@@H](O)[C@H](O)[C@H]3O)CC[C@]3(C)C(=CCC4[C@@]5(C)CC[C@H](O[C@@H]6OC[C@H](O)[C@H](O)[C@H]6O[C@@H]6O[C@H](CO)[C@@H](O)[C@H](O)[C@H]6O[C@@H]6OC[C@H](O)[C@H](O)[C@H]6O)[C@@](C)(CO)C5CC[C@]43C)C2C1 (stereo not given in full)	15	i	i	i	+
CN1c2ccccc2Oc2nnc(N3CCN(c4ccccc4)CC3)cc21	95*	.	.	.	.
COc1cc2[nH]c3ccccc3c2cc1C	27	i	i	i	i
CC(C)NC(=O)Nc1ccc2c(c1)C(=O)N([C@@H](C)CO)C[C@H](C)[C@@H](CN(C)S(=O)(=O)c1ccccc1)OCCCC[C@@H](C)O2	13	i	+	i	+
C[C@@H]1CN([C@H](C)CO)C(=O)c2cc(N(C)C)ccc2O[C@@H](C)CCCCO[C@@H]1CN(C)Cc1ccccc1	-1	+	i	+	i
COC(=O)C(CC#Cc1ccc2c(c1)[C@]1(C(=O)N2)[C@H](C(=O)N2CCCCCCC2)[C@H]2C(=O)O[C@H](c3ccccc3)[C@H](c3ccccc3)N2[C@@H]1c1ccc(OCCO)cc1)C(=O)OC	.	i	i	+	i
COc1ccccc1C(=O)n1nc(-c2ccccc2)nc1NCc1ccco1	23	i	i	i	i
CC(C)n1cnc2c(NCc3ccccc3)nc(NCCCO)nc21	-7	i	i	i	i
N#Cc1c(N)nc(SCC(=O)c2ccc(Cl)cc2)c(C#N)c1-c1ccco1	-12	i	i	i	i
O=C(COc1ccc(Br)cc1)Nc1cccc(-c2nnc(-c3ccccc3)o2)c1	109*	.	.	.	.
O=C(COc1ccc(Br)cc1)Nc1ccc2oc(-c3ccc(F)cc3)nc2c1	69*	.	.	.	.
COc1ccc2[nH]c(C(=O)O)c(CCC(=O)O)c2c1	2	i	i	i	i
C[C@H]1CCCCO[C@H](CN(C)C(=O)CCC(F)(F)F)[C@@H](C)CN([C@@H](C)CO)C(=O)c2cc(NS(C)(=O)=O)ccc2O1	17	i	+	i	+
COc1ccc2[nH]cc(CCNC(N)=O)c2c1	6	.	.	.	.
